The list is a sample of the results.
aSyn UTR act – Activators via SNCA 5'UTR binding, MLPCN | activity score, % (tested at 7.5 µM), hits read low | actives 7.1% (n = 300,000) | alpha-synuclein 5'UTR reporter, activators screen; in the data active means activity score below about -60%
* marks the source's active call; other numbers are inactive results.

SMILES	aSyn UTR act
COc1ccc2nc(Nc3nc4cc5c(cc4s3)OCO5)sc2c1	-123*
O=C(O)c1ccc(/C=N/Nc2ccc(C(F)(F)F)cn2)cc1	-172*
CCc1c(C(=O)N/N=C/c2ccc(OCc3ccc(F)cc3)c(OC)c2)nnn1-c1nonc1N	-128*
CCOCCCNc1ccc(-c2ccccc2)nn1	-159*
CC(=O)N(C)C1=C(N2CCOCC2)C(=O)c2ccccc2C1=O	76
Cc1ccc(O)c(-c2cc3ccccc3[nH]2)c1	-131*
Cc1ccccc1NC1=C/C(=N\S(=O)(=O)c2cccs2)c2ccccc2C1=O	114
COc1cc(/C=C/C(=O)c2ccc(C)cc2)ccc1OCC#N	-100*
Cc1cccnc1NC(=S)Nc1ccc(F)cc1F	-74*
Clc1ccc(CSc2nnc3ccccn23)c(Cl)c1	-75*
CCOc1ccc2nc(NC(=O)Nc3ccccc3)sc2c1	-131*
Cc1ccc(NC(=O)CSC2=C(C#N)C(c3ccco3)CC(=O)N2)cc1 (centres undefined)	-148*
CCOC(=O)c1oc2ccc(CNCCO)c(Cl)c2c1C	-63*
O=C(/C=C/c1ccc(F)cc1)NCc1cccs1	-112*
Cc1ccc(NC(=O)C2OCCc3ccccc32)cc1 (centres undefined)	-133*
O=C1Nc2cc(C(=O)NCCCN3CCCC3)ccc2S/C1=C\c1ccccc1	-94*
Cc1cc(C)n(-c2nc(-c3ccccc3)cs2)n1	-89*
O=c1c2c3c(sc2nc2sc(C4CC4)nn12)CCCC3	-130*
CC(=O)N(Cc1ccc(F)cc1)C1=C(NCCc2ccccc2)C(=O)c2ccccc2C1=O	70
CCOC(=O)c1ccc2nc(NC(C)=O)sc2c1	-126*
CCc1c(C)nc(Nc2nc(C)c3cc(OC)ccc3n2)[nH]c1=O	-102*
COc1ccccc1C(=O)Nc1nnc(-c2ccco2)s1	-168*
O=C(Nc1ccc(NC(=O)C2CCCCC2)nc1)c1ccco1	-101*
CCOc1ccc(/C=N/Nc2ccccc2)cc1	-75*
O=C(Nc1ccc(NC(=O)C23CC4CC(CC(C4)C2)C3)cn1)c1ccco1	-144*
SMILES	aSyn UTR act
CCn1nnc2cc(C(=O)NCCc3ccccc3F)ccc21	63
COc1ccc(-c2nc(CS(=O)CC(=O)NCCC3=CCCCC3)c(C)o2)cc1 (centres undefined)	-86*
CCOC(=O)c1ccc(-c2ccc(/C=C(\C#N)C(=O)NCC3CCCO3)o2)cc1 (centres undefined)	-85*
O=C(Cn1cnc2ccccc2c1=O)c1ccc(Br)cc1	-153*
Cc1ccc(-c2cc(-c3ccc(F)cc3)n[nH]2)c(O)c1	-86*
N#Cc1ccc(/C=C(\C(=O)C(=O)O)c2ccc3ccccc3n2)cc1	-76*
O=C(Nc1cccnc1)c1ccc([N+](=O)[O-])o1	-202*
Cc1cc2ccccn2c1C(C[N+](=O)[O-])c1ccc(N(C)C)cc1 (centres undefined)	-80*
O=C(NCc1ccc(F)cc1)Nc1ccc(Cl)cc1	-65*
CCc1ccc(Nc2n[n+](-c3ccccc3)c(/C=C/c3ccccc3)s2)cc1	-169*
O=C(COC(=O)c1ccccc1-n1cnnn1)c1ccc(F)cc1	-145*
O=C(/C=C/c1ccc2c(c1)OCCO2)c1ccccc1	-137*
COc1ccc(-c2nnc(SCC(=O)c3ccc[nH]3)o2)cc1	-107*
CCOc1ccc(N=c2scc(-c3ccccc3)n2CCO)cc1	-104*
c1ccc(Cc2cc(-c3ccccc3)on2)cc1	-130*
COc1ccc2oc(C(=O)c3ccccc3)c(N)c2c1	-174*
CCc1cccc(NC(=O)c2cnn(-c3ccccc3)c2C)c1	-144*
CCC(=O)n1nc(-c2ccc(Cl)cc2)nc1NCc1ccccc1	-93*
COc1ccc(OC)c2sc(N(CCN(C)C)C(=O)/C=C/c3cccs3)nc12	54
Cc1ccc(Nc2nc3ccccc3s2)cc1	-171*
COc1ccc(NC(=O)C(=O)Nc2cccc3cccnc23)cc1OC	-114*
C/C(=N\OC(=O)c1cccc(C(F)(F)F)c1)c1sc(-c2ccccc2)nc1C	-119*
c1ccc(OCCCc2nc(-c3ccccn3)no2)cc1	-85*
CCOC(=O)C1CCN(C(=O)c2cc3cc4cc(OC)ccc4nc3o2)CC1	-71*
CCCCOc1ccc(C(=O)Nc2ccncc2)cc1	-123*
SMILES	aSyn UTR act
Cc1ccc(C(=O)c2cc([N+](=O)[O-])ccc2N2CCCCC2)c(C)c1	69
CC(C)C(=O)Nc1cccc(-c2cnc3ccccc3n2)c1	-115*
Cc1cc(C)cc(OCCn2nnc3ccccc32)c1	-126*
O=C(Nc1nc2ccc(Cl)cc2s1)C1CCCO1 (centres undefined)	-127*
Cc1noc(C(=O)Nc2sc3c(c2C#N)CCC3)c1Cl	-67*
Cc1cc(OCc2cc(C(=O)N(C)CCc3cnn(C)c3)no2)cc(C)c1Cl	-145*
Cc1ccc(-c2nc(C(=O)NCCCN3CCOCC3)cc3c2[nH]c2ccccc23)cc1	-65*
Cc1nc(-c2ccc(C(=O)Nc3ccccc3F)cc2)cs1	92
COC(=O)/C=C1\C(=O)N(c2nc3ccccc3s2)C(=S)N1c1ccc(F)cc1	-175*
CC1(C)OC(=CC=Nc2ccc(Cl)cc2)OC1(C)C	103
CN(C)/C=C1/C(=O)N(c2ccc([N+](=O)[O-])cc2)N=C1c1ccccc1	-115*
Cc1cc2nc(-c3cccnc3SCC(=O)NC(C)C)[nH]c2cc1C	-122*
Cc1sc(NC(=O)c2oc3ccccc3c2C)c(C#N)c1C	-107*
Cc1ccc(Cn2cc(-c3ccccc3)nn2)cc1	-124*
COc1ccc2c(c1OC)CN1CCc3cc4c(cc3[C@@H]1[C@@H]2O)OCO4	-69*
Cc1cc(C)nc(NC(=S)Nc2ccc(F)cc2F)c1	-62*
CC1CCCCN1C(=O)CSc1nnc(-c2cccs2)o1 (centres undefined)	-108*
O=C(Nc1ccccc1C(F)(F)F)c1cc(-c2ccccc2O)on1	-141*
CCc1ccc2c(COC(=O)c3n[nH]c4ccccc34)cc(=O)oc2c1	-175*
CCc1cc(C(=O)Nc2ccc(OC)nc2)sc1C	-95*
Brc1cccc2sc(N3CCCC3)nc12	-75*
O=C(COC(=O)C1COc2ccccc2O1)NC(=O)NC1CCCC1 (centres undefined)	-73*
COc1ccc(OCc2cccc(C(=O)O)c2)cc1	128
Cc1cc(C)nc(NC(=O)CSc2nc3ccccc3o2)n1	-153*
COc1cccc(/C=C/c2ccc3cccc(O)c3n2)c1OC	-74*
SMILES	aSyn UTR act
O=C(CSc1nnc(-c2cccnc2)o1)Nc1ccc(Cl)cc1	-62*
O=C1c2ccccc2C(=O)C1c1ccc2ccccc2n1	94
Cc1ccc(/C(N)=N/OC(=O)c2ccc3ccccc3c2)cc1	-124*
Cc1ccsc1/C=N/Nc1ncc(Cl)cc1Cl	-71*
O=C1/C(=C/c2ccco2)CCC1C1CCCC1 (centres undefined)	-66*
COc1ccc2nc(NCc3ccccc3)[nH]c2c1	-80*
S=c1nc(COc2ccccc2)[nH]c2ccccc12	-112*
Cc1cccc(-c2nc3cc([N+](=O)[O-])ccc3o2)c1	-130*
CCn1ncc(Br)c1C(=O)Nc1cc(C)cc(C)c1	-71*
N#C/C(=C(/O)CN1CCCC1)c1nc(-c2ccccc2)cs1	-115*
O=C(Nc1ccc2c(c1)OCO2)c1cccc(Cl)c1	-148*

Assay outcomes from PubChem.
